Outcome and AC50 data for 15 compounds are collected here from PubChem BioAssay (EPA / NIEHS).

Results filed as inconclusive are left out. Activity calls are given as the source filed them. Rule for the calls: active = hit-call score of the fitted dose curve at least 0.9, where 1 is the maximum; inconclusive = response in the unintended direction; inactive = score below 0.9.

Peroxisome proliferator-activated receptor gamma (Homo sapiens), sequence (P37231 whole entry, looked up): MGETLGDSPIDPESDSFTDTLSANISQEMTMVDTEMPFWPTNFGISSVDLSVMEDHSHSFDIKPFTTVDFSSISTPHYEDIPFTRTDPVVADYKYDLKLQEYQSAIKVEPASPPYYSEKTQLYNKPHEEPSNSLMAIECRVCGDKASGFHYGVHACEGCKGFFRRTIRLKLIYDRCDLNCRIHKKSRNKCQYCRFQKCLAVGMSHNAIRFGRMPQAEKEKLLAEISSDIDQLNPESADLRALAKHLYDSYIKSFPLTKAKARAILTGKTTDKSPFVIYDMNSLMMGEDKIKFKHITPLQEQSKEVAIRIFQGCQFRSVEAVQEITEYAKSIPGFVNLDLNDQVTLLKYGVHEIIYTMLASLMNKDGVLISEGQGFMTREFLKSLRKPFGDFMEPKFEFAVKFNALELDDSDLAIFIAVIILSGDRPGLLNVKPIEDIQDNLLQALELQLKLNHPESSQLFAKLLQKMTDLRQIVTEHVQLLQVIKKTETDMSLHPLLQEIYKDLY

This assay concerns the target Peroxisome proliferator-activated receptor gamma (Homo sapiens) (UniProt P37231). The experiment in a line: NVS_NR_hPPARg: NovaScreen (NVS) Nuclear Receptor Binding Assay for human Peroxisome Proliferator-activated Receptor gamma (PPARg) (AID 2283370). In a few lines: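 FP read-out, 2 h post-dose, cell-free extracted receptor protein. Signal loss vs DMSO negative control = binding activity. Single-conc duplicate HTS at 25 uM; concentration-response follow-up for actives.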
As to `CC(C)=CCC/C(C)=C\CO`, the compound was called inactive.

Take `CC(C)=CCCC(C)CCO` (stereo not given): the result was inactive. For the compound `COc1ccc2sc(C(=O)Nc3nnn[nH]3)c(OC(C)C)c2c1`, the AC50 was 5.14 µM (active). Regarding `C=CC(=C)CCC=C(C)C`, the outcome was inactive. For the compound `O=C(NS(=O)(=O)/C=C/c1ccccc1)c1ccc(F)cc1Cl`, the concentration at half-maximal activity (AC50) is 39.6 µM (active). Take `O=c1[nH]c2ccc(S(=O)CCN3CCC(Cc4ccc(F)cc4)CC3)cc2o1` (stereo not given): the compound was called inactive. Same read-out and setting: to `COc1cccc(-c2ccc(/C=C\CN3CCCCCC3)cc2Cl)c1` belongs “inactive”. The same measure, in the same setting: as for `CC/C(=C\C(=N/O)C(N)=O)C(C)[N+](=O)[O-]` (stereo not given), the entry is “inactive”. Consider `Cn1c(=O)cc(Oc2ccc(F)cc2F)c2cnc(NCC(C)(C)O)nc21`, for which the AC50 is 32.4 µM (active). As to `COC(=O)c1c(Cl)c(Cl)c(C(=O)OC)c(Cl)c1Cl`, the call was inactive. Same read-out and setting: as for `CNS(=O)(=O)c1cc(C(=O)N2CCC(CCN3C4CCC3CC(n3c(C)nc5ccccc53)C4)(c3cccc(F)c3)CC2)c(Cl)cc1F` (stereo not given), the entry is “inactive”. As to `CC(C)c1cccc(C(C)C)c1N1C(=O)c2ccc(O)cc2C1=O`, the AC50 is 16.1 µM (active). For the compound `O=C(O)c1cccc(Oc2ccccc2)c1`, the result was inactive.

With `Cn1cnc([N+](=O)[O-])c1Sc1ncnc2nc[nH]c12`, the result was inactive. With `CCC(C)(C)C(=O)O[C@H]1C[C@@H](C)C=C2C=C[C@H](C)[C@H](CC[C@@H]3C[C@@H](O)CC(=O)O3)[C@H]21`, the result was inactive.
